Laboratory results published in PubChem BioAssay (NCATS).
Values joined by “and” are separate entries in the source; they are usually repeats but may differ in a detail not shown here. Equal entries are not always repeated. Records with an inconclusive call do not appear. Active and inactive are the calls of the source. Calls come from the whole dose curve; as a rule, active = well fitted cell-killing curve with a large enough effect; inconclusive = small, poorly fitted or top-dose-only effect; inactive = flat fitted curve, though single readings scatter. Where a SMILES comes first, the peptide text is derived from it.

Test: Cellular viability qHTS for adrenocortical cancer (ACC) cell line SW-13 (AID 1963989); note: nearly all actives have a fitted effect of over 65% in size;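 for activity (max response): cells grown in serum-free medium with ITS supplement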
Conditions: SW-13 ACC cells viability, CellTiter-Glo, 48 h; activity (max response): hits give low values
From the text: PI: Naris Nilubol, MD Surgical Oncology Program, National Cancer Institute (NCI) National Institute of Health (NIH), Bethesda, Maryland Adrenocortical cancer (ACC) is a rare malignancy with poor survival outcomes and few treatment options. Currently, mitotane is the only FDA-approved therapy for ACC. Although adjuvant radiation therapy is rarely utilized, it has the potential to improve survival in select cases. Through a quantitative high-throughput drug screen (qHTS), we identified auranofin (AF), a thioredoxin reductase (TXNRD) inhibitor, as a promising candidate drug. This study aims to evaluate whether AF can enhance the efficacy of radiation therapy in the treatment of ACC. Two human ACC cell lines, SW-13 and NCI-H295R, were screened using the National Center for Advancing Translational Sciences (NCATS) Pharmaceutical Collection (NPC) and the Mechanism Interrogation PlatE (MIPE) library (~4,991 compounds). CellTiter-Glo (Cat # G7570, Promega, Madison, WI) was utilized to measure cell viability. Described herein are the results of the corresponding viability assay.
PROTOCOL TABLE (as described by Inglese J, Shamu CE and Guy RK. 2007) SEQUENCE No. (e.g., 1, 2, 3, etc.); […] (e.g., Cells, Incubation, Reagent, etc.); VALUE; DESCRIPTION. 1; Cells; 5 uL; white, solid-bottom, 1536-well tissue-culture treated plates. 2; Time; overnight culture at 37C with 5% CO2. 3; Compounds and control; 23 nL; Kalypsis pin tool (Wako USA) equipped with a 1536-well pin head to transfer to the assay plates. 4; Time; 48 hours; 37C with 5% CO2. 5; Reagent; 4 uL; CellTiter-Glo luminescent substrate mix. 6; Time; 20 min at room temperature. 7; Detection; Luminescence; ViewLux plate reader NOTES (numbers refer to Sequence numbers above) 1. SW13 cells were harvested from a T175 flask and resuspended in ITS-supplemented DMEM serum-free medium at a concentration of 300 000 cells/mL. Then 5 uL of resuspended cells were dispensed into each well of white, solid-bottom, 1536-well tissue-culture-treated plates using a multidrop combi dispenser. The plates were covered with stainless steel gasket lids. 2-3. The plates were cultured overnight at 37C with 5% CO2. Twenty-three nL of compounds (eight selected concentrations from the NPC / MIPE) or positive control (10 mM stock of bortezomib) in DMSO was transferred to each well of the assay plate using a pin tool (Kalypsys, San Diego, CA, USA). The final concentration of the compounds in the 5 uL assay volume ranged from 0.5 nM to 46 uM. 4-6. After 48 hours of incubation at 37C and 5% CO2, 4 uL of CellTilter-Glo luminescent substrate mix (Promega, Madison, WI, USA) was added to each well. Then the plates were incubated for 20 minutes at room temperature. 7. After incubation, luminescence was measured using a ViewLux plate reader (PerkinElmer, Waltham, MA, USA) with a clear filter was used to measure the number of metabolically competent cells. To determine compound activity in the qHTS assay, the titration-response data for each sample was plotted and modeled by a four-parameter logistic fit yielding IC50 and efficacy (maximal response) values. […] REFERENCES: Inglese J, Shamu CE and Guy RK, Reporting data from high throughput screening of small molecule libraries, Nature Chemical Biology, 2007, 3(8): 438-441. doi.org/10.1038/nchembio0807-438.
% is set by controls: 0 for no effect and ±100 for the full control effect.

SMILES	Potency	activity (max response)
Cc1ccc(NC(=O)Nc2cc(C(F)(F)F)ccc2F)cc1Nc1ccc2c(c1)NC(=O)/C2=C\c1ccc[nH]1	22.4 µM (active)	–
COc1cc(C(=O)NC2CCN(C)CC2)ccc1Nc1ncc2c(n1)N(C1CCCC1)CCC(=O)N2C(C)C	25.1 µM (active)	–
Nc1ccn(C[C@@H](CO)OCP(=O)(O)O)c(=O)n1	–	-11.5% (inactive)
COc1nccc(-c2c(-c3ccc(F)cc3)ncn2C2CCNCC2)n1	–	-17.6% (inactive)
Clc1cccc(C(c2ccc3nc[nH]c3c2)n2ccnc2)c1 (stereo not given)	–	10.9% (inactive) and -12.2% (inactive)
CCC1Nc2cc(Cl)c(S(N)(=O)=O)cc2S(=O)(=O)N1 (stereo not given)	–	2.08% (inactive)
CC(/C=C/[C@@H]1C[C@]1(C)c1ccc2c(c1)C(C)(C)CCC2(C)C)=C\C(=O)O	–	-5.24% (inactive)
Cc1cn([C@@H]2C[C@@H](O)[C@H](CO)O2)c(=O)[nH]c1=O	–	-17.5% (inactive)
O=C(O)CCCCC1CCSS1 (stereo not given)	–	9% (inactive)
COc1cc(N2CCC(N3CCN(C)CC3)CC2)ccc1Nc1ncc(Cl)c(Nc2ccccc2P(C)(C)=O)n1	1 µM (active)	–
Cc1onc(-c2c(Cl)cccc2Cl)c1C(=O)Cl	–	17.1% (inactive)
O=C(CCN1CCN(CCO)CC1)N1c2ccccc2Sc2ccc(C(F)(F)F)cc21	–	-5.01% (inactive)
O=C1NC(=O)C(c2c[nH]c3ccccc23)=C1c1c[nH]c2ccccc12	25.1 µM (active)	–
CC(=O)N[C@@H](CO)C(=O)N[C@@H](CC(=O)O)C(=O)N[C@@H](CCCCN)C(=O)N1CCC[C@H]1C(=O)O (Ac-SDKP-OH)	–	0.638% (inactive)
Cc1ccc(S(=O)(=O)NC(=O)NC2CCCCCCC2)cc1	–	11.9% (inactive)
CCNC(=O)c1noc(-c2cc(C(C)C)c(O)cc2O)c1-c1ccc(CN2CCOCC2)cc1	0.0708 µM (active)	–
CC(C)NC[C@@H](O)COc1ccc(CC(N)=O)cc1	–	7.4% (inactive)
CCCN[C@H]1CCc2nc(N)sc2C1	–	-1.3% (inactive) and 3.21% (inactive)
CCCCCCCCCCCCCCCC(=O)NCCO	–	3.88% (inactive)
CCC(C)CNCC(=O)N1CCc2sccc2C1c1cccc(C)n1 (stereo not given)	–	11.1% (inactive)

SMILES	Potency	activity (max response)
CCOc1ccc(NC(=O)CC(C)O)cc1 (stereo not given)	–	-9.31% (inactive)
COc1cc2c3c(n(CCCn4ccnc4)c(=O)c2cc1OC)-c1cc2c(cc1C3=O)OCO2	0.0316 µM (active)	–
CNc1nc(Nc2cnn([C@H]3CCN(C4COC4)C[C@@H]3F)c2Cl)ncc1C(F)(F)F	–	-2.31% (inactive)
CCC[C@@H]1C[C@@H](C(=O)N[C@@H]([C@H]2O[C@H](SC)[C@H](O)[C@@H](O)[C@H]2O)[C@H](C)Cl)N(C)C1	–	5.6% (inactive)
CCCCOc1ccc(C(=O)Nc2ccc(F)cc2F)cc1	–	-9.55% (inactive)
Cc1[nH]cnc1CN1CCN(C(=O)N[C@@H](CC(C)C)C(=O)O)[C@@H](Cc2ccccc2)C1=O	–	6.54% (inactive)
CC(C)c1cc2c(cc1S(=O)(=O)O)[C@@]1(C)CCC[C@@](C)(C(=O)O)[C@@H]1CC2	–	15.8% (inactive)
C=CCN1C[C@H](C(=O)N(CCCN(C)C)C(=O)NCC)CC2c3cccc4[nH]cc(c34)C[C@H]21 (stereo not given in full)	–	-6.18% (inactive)
CN(C)c1ccc(C(=C2C=CC(=[N+](C)C)C=C2)c2ccc(N(C)C)cc2)cc1	651 nM (active) and 1.58 µM (active)	–
Cc1ccc(C(C)OC(=O)C2(C)CCC(C(=O)O)C2(C)C)cc1 (stereo not given)	–	8.64% (inactive)
CC(S)C(=O)NCC(=O)O (stereo not given)	–	6.56% (inactive) and -5.95% (inactive)
Nc1nc(N)nc(-c2cc(Cl)ccc2Cl)n1	–	2.1% (inactive) and -6.28% (inactive)
Cn1cnc([N+](=O)[O-])c1Sc1ncnc2nc[nH]c12	5.01 µM (active) and 9.2 µM (active) and 7.94 µM (active)	–
C[C@@]12C(=O)OC(=O)[C@]1(C)[C@H]1CC[C@@H]2O1	15.8 µM (active)	–
CCCC[C@@H](C=O)NC(=O)[C@H](CC(C)C)NC(=O)OCc1ccccc1	–	-4.14% (inactive)
CCCc1nc(C(C)(C)O)c(C(=O)O)n1Cc1ccc(-c2ccccc2-c2nn[nH]n2)cc1	–	8.92% (inactive)
CCCC(=O)Nc1ccc(O)c(C(C)=O)c1	–	10.4% (inactive)
C[C@H]1C[C@H]2[C@@H]3CCC4=CC(=O)C=C[C@]4(C)[C@H]3C(=O)C[C@]2(C)[C@@]1(O)C(=O)CO	–	-6.73% (inactive)
CC[C@H]1CN2CCc3cc(OC)c(OC)cc3[C@@H]2C[C@@H]1C[C@H]1NCCc2cc(OC)c(OC)cc21	231 nM (active) and 447 nM (active)	–
O=C(O)CC1CCC(c2ccc(-c3ccc(Nc4ccc(C(F)(F)F)nc4)cn3)cc2)CC1 (stereo not given)	–	-23.1% (inactive)
